# Cruzain Triton: blocks cruzain activity in presence of Triton detergent; P25779; purified cruzain, Z-FR-AMC fluorescence, 0.01% Triton; Potency, µM, for inactives: max response, negative = inhibition, usual class: inhibitors; 200,000 compounds, 0.43% hits;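 further: plate controls were neutral wells for no effect and buffer without enzyme for full effect; nearly all actives have a fitted effect of over 40% in size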
# Target sequence (P25779 123-467 limits assumed): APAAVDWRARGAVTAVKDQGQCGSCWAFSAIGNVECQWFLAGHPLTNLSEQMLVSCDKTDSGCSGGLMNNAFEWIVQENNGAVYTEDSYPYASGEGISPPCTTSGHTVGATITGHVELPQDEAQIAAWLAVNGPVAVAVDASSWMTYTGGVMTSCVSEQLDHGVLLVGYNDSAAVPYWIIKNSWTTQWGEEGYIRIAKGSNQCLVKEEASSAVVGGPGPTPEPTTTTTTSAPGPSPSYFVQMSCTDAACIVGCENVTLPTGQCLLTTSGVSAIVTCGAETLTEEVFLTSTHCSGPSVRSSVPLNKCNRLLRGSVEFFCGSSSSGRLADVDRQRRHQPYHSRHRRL
#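 Detergent-containing run (0.01% Triton X-100) in acetate buffer pH 5.5 with 5 mM DTT: enzyme at 1.5 nM final, 15 min compound preincubation at room temperature, then 2 uM Z-FR-AMC substrate. Activity taken as 60 s fluorescence increase at 360/450 nm.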
# Cruzain inh noDet: inhibitors of Trypanosoma cruzi cruzain without detergent; Potency, µM, inactives show max response, negative = inhibition, hits mostly inhibitors; purified cruzain, Z-FR-AMC fluorescence, no detergent; P25779; 200,000 compounds, 2.3% hits;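 further: plate controls were enzyme without inhibitor for no effect and buffer without enzyme for full effect; nearly all actives have a fitted effect of over 40% in size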
#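 Purified cruzain at 1.5 nM, pre-incubated 15 min with compound at room temperature in 100 mM sodium acetate pH 5.5, 5 mM DTT, 0.00005% Triton X-100. Reaction started with 2 uM Z-FR-AMC; AMC fluorescence increase over 60 s gives rate.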
# * hit, by the source's call; ? = inconclusive. Shown are actives, neighbours in structure and some others; about 2.6% of the full set was active somewhere. The call rests on the fitted dose curve; in most records, active means well fitted curve in the direction sought with a large enough effect; inconclusive means small, poorly fitted or top-dose-only effect, or another doubt; inactive means no such curve, though single readings can be large; an effect the other way counts as inactive or inconclusive. Potency means the concentration at half of the fitted maximal effect.
SMILES,Cruzain Triton,Cruzain inh noDet
Cc1nn(Cc2ccc(Cl)cc2)c(C)c1NC(=O)CSc1nc2c(c(C(F)(F)F)n1)CCc1ccccc1-2,4%,?
COc1ccc(N2CCN(C(=O)Cn3cnc4nc5c(cc4c3=O)CCCC5)CC2)cc1,-3%,25%
O=C(N/N=C/C=C\c1ccccc1[N+](=O)[O-])c1cc(-c2ccc3ccccc3c2)n[nH]1,-13%,7.9µM*
CCOC(=O)CSc1nnc([C@H](Cc2ccccc2)NC(=O)OC(C)(C)C)o1,-4%,-10%
COc1ccccc1-c1cncnc1NCc1ccccc1,-3%,4%
Cc1cc(C)cc(-n2c(C)cc(C(=O)C(=O)Nc3nnc(C)s3)c2C)c1,-4%,?
Cc1ccccc1Nc1sc(C(=O)c2ccc(F)cc2)c(N)c1C(=O)NCCc1ccccc1,-4%,?
CC(C)N(C#N)c1nc(N2CCOCC2)nc(N2CCOCC2)n1,2%,-5%
C=CCn1c(SCC(=O)N2CC(=O)Nc3ccccc32)nc2scc(-c3cccs3)c2c1=O,-2%,10µM*
CCOc1ccccc1NC(=O)CC1Nc2ccccc2NC1=O (configuration not stated),-9%,?
O=C(CCSc1nc2ccccc2s1)N/N=C/c1c(O)ccc2ccccc12,-2%,13µM*
CCOC(=O)c1c(-c2ccc(OC)c(OC)c2)csc1NC(=O)c1ccc(C)cc1,-2%,5%
Cc1ccc2nc(SCc3nnc(-c4ccccc4Br)o3)[nH]c2c1,-30%,20µM*
Cc1ccc(N/N=C(/Sc2nnnn2-c2ccccc2)C(=O)c2ccccc2)cc1,-5%,32µM*
COc1cccc(C(=O)Nc2nc3ccc(S(=O)(=O)N4CCCC4)cc3s2)c1,-9%,-6%
CN(C)Cc1ccccc1-c1nc(NCc2cccs2)c2ccccc2n1,2%,-3%
Nc1c(C(=O)c2ccccc2)sc2c1c(=O)[nH]c(=O)n2-c1ccccc1,-8%,11%
Clc1cc(Cl)cc(Cl)c1,0%,-2%
c1ccc(CNc2oc(-c3ccccc3)nc2-c2cccc3ccccc23)cc1,-2%,16µM*
C[C@]12CC[C@H](O)CC1=CC[C@H]1[C@@H]2CC[C@@]2(C)C(N(CCO)CCO)CC[C@@H]12 (some centres not stated),10%,-4%
Nc1c(C(=O)NCC2CCCO2)sc2nc3c(c(-c4ccco4)c12)CC/C3=C\c1ccco1 (configuration not stated),28µM*,-4%
Cc1ccc(Cl)cc1N1CCN(C(=O)c2ccc(NC(=O)c3nsc4ccccc34)cc2)CC1,2%,7.9µM*
CS(=O)(=O)N(CC(=O)N/N=C/c1cc([N+](=O)[O-])ccc1Cl)c1ccccc1,-7%,-17%
O=C(CCC1CCCC1)Nc1nnc(-c2ccc3c(c2)OCO3)s1,0%,10µM*
CCc1cc(=O)[nH]c(SCc2nc(-c3cccc(Cl)c3)no2)n1,-4%,-24%
SMILES,Cruzain Triton,Cruzain inh noDet
O=C(CCCN1C(=O)/C(=C/c2cccc(Br)c2)SC1=S)Nc1ccccn1,-4%,25µM*
COc1ccccc1-c1nc(C#N)c(N2CCN(Cc3ccccc3)CC2)o1,-19%,-2%
O=c1[nH]c(CN2CCN(c3ccccc3)CC2)nc2scc(-c3ccccc3)c12,-3%,?
O=C(Cn1c(=O)n(Cc2nc(-c3ccccc3)no2)c(=O)c2cc3c(cc21)OCO3)Nc1cccc(C(F)(F)F)c1,1%,5µM*
O=C(CN1CCN(c2ccc(Cl)cc2)CC1)Nc1ccc(F)cc1F,-8%,3%
Cc1ccc2ncc(C(=O)c3ccc(C)c(C)c3)c(S(=O)(=O)c3ccccc3)c2c1,-5%,-21%
COc1ccc(N2CCN(Cc3cc(=O)oc4ccc(C)cc34)CC2)cc1,0%,?
CCc1nnc(NC(=O)c2ccc(COc3ccccc3)o2)s1,6%,?
COC(=O)c1c(NC(=O)COC(=O)CCS(=O)(=O)c2ccc(C)cc2)sc(C)c1C,-7%,9%
CCc1ccc(CNC(=O)c2ccc3c(c2)c(C)c(C)n3Cc2ccccc2)cc1,2%,32µM*
Cc1cccc(Nc2nnc(SCC(=O)Nc3cccnc3Cl)s2)c1,25µM*,16µM*
CCOC(=O)c1ccccc1NC(=O)c1cc2c(s1)-c1c(C)cccc1OC2,3%,10%
COc1ccc(C2CC(=O)c3cc(-c4nc(-c5cccc([N+](=O)[O-])c5)cs4)c(=O)n(-c4ccc(F)cc4)c3C2)cc1 (configuration not stated),-3%,1µM*
Cc1cccc(C(=O)Nc2ccc3oc(-c4cccc5c(Br)cccc45)nc3c2)c1,0%,?
O=c1[nH]c(=O)n(-c2ccccc2)c(O)c1/C=C1/C(c2ccccc2)=Nc2ccccc21,-5%,-12%
Cn1c(C(=O)NCCN2CCN(c3ccccc3F)CC2)cc2c(=O)n(C)c3ccccc3c21,-4%,-10%
COc1cc(/C=C(/C#N)c2nc3ccccc3[nH]2)ccc1Oc1ncccc1[N+](=O)[O-],3%,?
COc1ccc(-c2csc(N3C(=N)SCC3=O)n2)cc1,3%,?
CC(C)CCn1c(SCC(=O)N2CC(=O)Nc3ccccc32)nc2scc(-c3cccs3)c2c1=O,-3%,13µM*
CCOc1ccccc1N(C)C(=O)C1CCCN(c2ncnc3onc(-c4ccc(F)cc4)c23)C1 (configuration not stated),-1%,6%
Cc1csc(NC(=O)CSc2nsc(SCC(=O)Nc3nc(C)cs3)c2C#N)n1,-6%,?
CCOC(=O)c1c(C)[nH]c(C)c1S(=O)(=O)N1CCC(C(=O)N2CCN(c3cccc(C)c3C)CC2)CC1,-2%,?
COc1cc(/C=C(/C#N)c2ccc(C)cc2)ccc1Oc1ccc([N+](=O)[O-])cn1,5%,25µM*
Cc1ccc(NC(=[OH+])c2cc3ccccc3cc2O)c(C)c1.Cc1ccc(NC(=[OH+])c2cc3ccccc3cc2O)c(C)c1.[Ni],5%,30%
Cc1ccc2c(c1)-c1c(ssc1=S)C(C)(C)N2C(=O)c1ccco1,-16%,16µM*
SMILES,Cruzain Triton,Cruzain inh noDet
O=C(O)[C@H]1C2c3ccccc3C(c3ccccc32)[C@@H]1C(=O)NCC1CC1,-3%,-3%
COc1cc(OC)cc(C(=O)Nc2ccc(-c3nc4ccccc4o3)cc2)c1,-5%,?
Cc1cc(C(=O)COC(=O)CC2Sc3ccccc3NC2=O)c(C)n1-c1ccc2c(c1)OCO2 (configuration not stated),-1%,25µM*
CCOC(=O)c1cccc(NC(=O)CC2C(=O)N(c3ccc(Cl)cc3)C(=O)N2C2CCCC2)c1 (configuration not stated),-8%,4%
NC(N)=N/N=C\c1ccc(O)c(C(=O)O)c1,-2%,-3%
Cc1ccc(Cl)cc1N1CCN(C(=O)C2CCN(S(=O)(=O)c3c(C)noc3/C=C/c3ccccc3F)CC2)CC1,-2%,6.3µM*
CCn1c(C(=O)NCc2ccccc2Br)cc2oc3ccccc3c21,-7%,?
CC1=N[C@@](C)(COC(=O)[C@]2(C)N[C@](C)(CO)CO2)COC1=O,3%,7%
COc1ccc(-c2cc3c(=O)n(CC(=O)Nc4ccc(Br)c(C)c4)ccn3n2)cc1OC,-1%,3%
COc1ccccc1NC(=O)CSc1nnc2c3ccccc3n(C(C)C)c2n1,-8%,-7%
CCc1ccccc1O,8%,5%

# Source: PubChem BioAssay
